Experimental data reported in PubChem BioAssay (EPA / NIEHS).
Calls of active or inactive are those of the source. How the source made its calls: active means hit-call score of the fitted dose curve at least 0.9, where 1 is the maximum; inactive means score below 0.9.

Assays:
Conditions in all cases: mRNA level, 48 h; actives raise or lower the signal
[1] = read-out: Cytochrome P450 (CYP2B6), CYP2B6 (gene 1555); experiment: LTEA_HepaRG_CYP2B6: Life Technologies and Expression Analysis (LTEA) Assay for Cytochrome P450 (CYP2B6) using HepaRG (AID 2283481)
Method in brief: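 Read-out is CYP2B6 mRNA by TaqMan qRT-PCR, normalized to three housekeeping genes and fitted bidirectionally against 0.5% DMSO baseline. Human HepaRG cells received test chemicals for 48 h, top concentration 100 uM, half-log dilutions.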

[2] = read-out: Cytochrome P450 2C19 (Homo sapiens) (UniProt P33261); experiment: LTEA_HepaRG_CYP2C19: Life Technologies and Expression Analysis (LTEA) Assay for CYP2C19 using HepaRG (AID 2283482)
Method in brief: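 HepaRG, 48 h chemical exposure, 8-pt half-log series from 100 uM in 0.5% DMSO, duplicates. Readout: CYP2C19 mRNA by TaqMan qRT-PCR, housekeeping-normalized. Bidirectional fit vs DMSO baseline; phenobarbital 1mM as induction control.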

CYP2C8 (gene 1558) = experiment: LTEA_HepaRG_CYP2C8: Life Technologies and Expression Analysis (LTEA) Assay for CYP2C8 using HepaRG (AID 2283483)
Method in brief: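 Differentiated human HepaRG cells were exposed for 48 h in serum-free induction medium to eight half-log concentrations up to 100 uM in 0.5% DMSO, in duplicate. CYP2C8 mRNA was measured by TaqMan qRT-PCR, normalized to ACTB, GAPDH and POLR2A, and fitted bidirectionally against DMSO.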

CYP2C9 (gene 1559) = experiment: LTEA_HepaRG_CYP2C9: Life Technologies and Expression Analysis (LTEA) Assay for CYP2C9 using HepaRG (AID 2283484)
Method in brief: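 Differentiated human HepaRG cells were exposed 48 h in serum-free induction medium to eight half-log concentrations up to 100 uM in 0.5% DMSO. CYP2C9 mRNA was measured by qRT-PCR, normalized to ACTB, GAPDH and POLR2A, and fitted bidirectionally against DMSO.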

CYP2E1 (gene 1571) = experiment: LTEA_HepaRG_CYP2E1: Life Technologies and Expression Analysis (LTEA) Assay for CYP2E1 using HepaRG (AID 2283485)
Method in brief: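 Differentiated HepaRG cells were treated in duplicate for 48 h with chemicals in 0.5% DMSO, from 100 uM downward in half-log dilutions. RNA was then analysed by qRT-PCR for CYP2E1 induction or loss.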

CYP4A11 (gene 1579) = experiment: LTEA_HepaRG_CYP4A11: Life Technologies and Expression Analysis (LTEA) Assay for CYP4A11 using HepaRG (AID 2283486)
Method in brief: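 CYP4A11 transcript levels were quantified by TaqMan qRT-PCR after HepaRG human liver cells were treated for 48 hours with test chemicals (top 100 uM, half-log dilutions, 0.5% DMSO). Gain or loss of signal was fitted relative to DMSO.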

[3] = read-out: Cytochrome P450 3A4 (Homo sapiens) (UniProt P08684); experiment: LTEA_HepaRG_CYP3A4: Life Technologies and Expression Analysis (LTEA) Assay for CYP3A4 using HepaRG (AID 2283487)
Method in brief: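 HepaRG, 48 h exposure, 8-pt CRC from 100 uM (half-log), 0.5% DMSO, duplicates; serum-free induction medium. Readout: CYP3A4 mRNA, qRT-PCR, ACTB/GAPDH/POLR2A normalization. Bidirectional fit vs DMSO.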

[4] = read-out: DNA damage-inducible transcript 3 (DDIT3), DDIT3 (gene 1649); experiment: LTEA_HepaRG_DDIT3: Life Technologies and Expression Analysis (LTEA) Assay for DNA damage-inducible transcript 3 (DDIT3) using HepaRG (AID 2283488)
Method in brief: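 Changes in DDIT3 transcript, in either direction relative to 0.5% DMSO vehicle, were quantified by TaqMan qRT-PCR after 48 h chemical exposure of HepaRG cells at 8 concentrations, maximum 100 uM.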

[5] = read-out: Pro-epidermal growth factor (Homo sapiens) (UniProt P01133); experiment: LTEA_HepaRG_EGF: Life Technologies and Expression Analysis (LTEA) Assay for Epidermal growth factor (EGF) using HepaRG (AID 2283489)
Method in brief: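 qRT-PCR readout of EGF transcript after 48 h chemical exposure of HepaRG cells; eight concentrations from 100 uM down in half-log steps, duplicate wells, 0.5% DMSO vehicle. Bidirectional curve fitting against DMSO baseline.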

[6] = read-out: Early growth response protein 1 (EGR1) transcription factor, EGR1 (gene 1958); experiment: LTEA_HepaRG_EGR1: Life Technologies and Expression Analysis (LTEA) Assay for Early growth response protein 1 (EGR1) transcription factor using HepaRG (AID 2283490)
Method in brief: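 Differentiated human HepaRG cells in serum-free induction medium were exposed in duplicate for 48 h to eight concentrations (top 100 uM, half-log steps) in 0.5% DMSO. EGR1 mRNA was quantified by qRT-PCR, normalized to ACTB, GAPDH and POLR2A, and fitted bidirectionally versus DMSO.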

[7] = read-out: Ezrin (EZR), EZR (gene 7430); experiment: LTEA_HepaRG_EZR: Life Technologies and Expression Analysis (LTEA) Assay for Ezrin (EZR) using HepaRG (AID 2283491)
Method in brief: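 Read-out is EZR transcript level by qRT-PCR, normalized to three housekeeping genes and fitted bidirectionally against the DMSO control. Human HepaRG cells received test chemicals for 48 h at eight half-log concentrations up to 100 uM in 0.5% DMSO.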

[8] = read-out: Cytochrome P450 3A7 (Homo sapiens) (UniProt P24462); experiment: LTEA_HepaRG_CYP3A7: Life Technologies and Expression Analysis (LTEA) Assay for CYP3A7 using HepaRG (AID 2283492)
Method in brief: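 CYP3A7 transcript levels were read by TaqMan qRT-PCR on Fluidigm arrays after 48 h chemical exposure of human HepaRG cells, with housekeeping-gene normalisation. Eight half-log concentrations up to 100 uM in 0.5% DMSO were tested in duplicate.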

CYP3A5 (gene 1577) = experiment: LTEA_HepaRG_CYP3A5: Life Technologies and Expression Analysis (LTEA) Assay for CYP3A5 using HepaRG (AID 2283493)
Method in brief: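 mRNA induction or loss of CYP3A5 assessed in HepaRG after 48 h dosing, 100 uM top concentration, duplicate wells; TaqMan qRT-PCR with ACTB, GAPDH, POLR2A normalization; 0.5% DMSO as negative control.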

[9] = read-out: Fatty Acid-Binding Protein 1 (FABP1), FABP1 (gene 2168); experiment: LTEA_HepaRG_FABP1: Life Technologies and Expression Analysis (LTEA) Assay for Fatty Acid-Binding Protein 1 (FABP1) using HepaRG (AID 2283494)
Method in brief: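 Differentiated human HepaRG cells were exposed in duplicate for 48 h in serum-free induction medium to 8-point half-log concentration series topping at 100 uM in 0.5% DMSO. FABP1 mRNA measured by TaqMan qRT-PCR, normalized to ACTB/GAPDH/POLR2A; bidirectional fit versus DMSO.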

[10] = read-out: Cytochrome P450 4A22 (Homo sapiens) (UniProt Q5TCH4); experiment: LTEA_HepaRG_CYP4A22: Life Technologies and Expression Analysis (LTEA) Assay for Cytochrome P450 4A22 (CYP4A22) using HepaRG (AID 2283495)
Method in brief: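 HepaRG, 48 h post-plating -> serum-free induction medium; dosed 48 h, duplicate, 8 conc. (100 uM top, half-log), 0.5% DMSO. Readout: CYP4A22 mRNA by qRT-PCR, ACTB/GAPDH/POLR2A normalization; gain/loss fit relative to DMSO.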

[11] = read-out: Cytochrome P450 7A1 (Homo sapiens) (UniProt P22680); experiment: LTEA_HepaRG_CYP7A1: Life Technologies and Expression Analysis (LTEA) Assay for Cytochrome P450 7A1 (CYP7A1) using HepaRG (AID 2283496)
Method in brief: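 Gene expression endpoint in human HepaRG liver cells treated for 48 h with test chemicals (up to 100 uM, 0.5% DMSO). Values come from bidirectional concentration-response fitting versus DMSO.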

[12] = read-out: Glutathione S-Transferase (GSTA2), GSTA2 (gene 2939); experiment: LTEA_HepaRG_GSTA2: Life Technologies and Expression Analysis (LTEA) Assay for Glutathione S-Transferase (GSTA2) using HepaRG (AID 2283497)
Method in brief: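 Human HepaRG cells, plated 48 h, then exposed in serum-free induction medium for 48 h to eight half-log concentrations up to 100 uM in 0.5% DMSO, duplicate. GSTA2 mRNA by qRT-PCR, normalized to ACTB/GAPDH/POLR2A; bidirectional fit versus DMSO.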

[13] = read-out: Glutamate-cysteine ligase catalytic (GCLC), GCLC (gene 2729); experiment: LTEA_HepaRG_GCLC: Life Technologies and Expression Analysis (LTEA) Assay for Glutamate-cysteine ligase catalytic (GCLC) using HepaRG (AID 2283498)
Method in brief: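 Differentiated human HepaRG cells, plated 48 h then switched to serum-free induction medium, were exposed in duplicate for 48 h to 8 half-log concentrations topping at 100 uM in 0.5% DMSO. GCLC mRNA was quantified by qRT-PCR against ACTB, GAPDH and POLR2A.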

[14] = read-out: growth arrest and DNA damage 45 (GADD45G), GADD45G (gene 10912); experiment: LTEA_HepaRG_GADD45G: Life Technologies and Expression Analysis (LTEA) Assay for growth arrest and DNA damage 45 (GADD45G) using HepaRG (AID 2283499)
Method in brief: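 HepaRG, 48 h exposure, top 100 uM, half-log 8-point series, 0.5% DMSO vehicle, duplicates. Readout: GADD45G transcript by qRT-PCR (Fluidigm array), housekeeping-normalised (ACTB/GAPDH/POLR2A). Bidirectional curve fit vs DMSO baseline.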

[15] = read-out: Glutamate-cysteine ligase regulatory (GCLM), GCLM (gene 2730); experiment: LTEA_HepaRG_GCLM: Life Technologies and Expression Analysis (LTEA) Assay for Glutamate-cysteine ligase regulatory (GCLM) using HepaRG (AID 2283500)
Method in brief: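 Human liver HepaRG cultures receive test chemicals for 48 hours at up to 100 uM in 0.5% DMSO. GCLM expression is measured by qRT-PCR and analysed for increases or decreases against vehicle.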

Measured: AC50

Cytochrome P450 3A7 (Homo sapiens), sequence (P24462 whole entry, looked up): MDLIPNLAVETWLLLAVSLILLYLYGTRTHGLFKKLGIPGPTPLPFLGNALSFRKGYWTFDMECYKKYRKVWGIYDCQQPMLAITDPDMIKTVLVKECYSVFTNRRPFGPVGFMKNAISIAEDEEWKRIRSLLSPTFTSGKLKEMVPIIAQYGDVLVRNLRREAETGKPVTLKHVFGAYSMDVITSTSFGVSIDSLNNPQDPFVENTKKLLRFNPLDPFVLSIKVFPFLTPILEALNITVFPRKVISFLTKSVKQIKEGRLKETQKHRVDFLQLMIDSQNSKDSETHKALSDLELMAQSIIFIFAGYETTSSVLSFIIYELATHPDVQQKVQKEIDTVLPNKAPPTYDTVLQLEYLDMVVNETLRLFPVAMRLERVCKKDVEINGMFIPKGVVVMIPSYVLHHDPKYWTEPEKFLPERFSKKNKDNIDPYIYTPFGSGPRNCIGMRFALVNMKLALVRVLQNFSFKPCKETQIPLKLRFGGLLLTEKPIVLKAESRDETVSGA
Cytochrome P450 3A4 (Homo sapiens), sequence (P08684 whole entry, looked up): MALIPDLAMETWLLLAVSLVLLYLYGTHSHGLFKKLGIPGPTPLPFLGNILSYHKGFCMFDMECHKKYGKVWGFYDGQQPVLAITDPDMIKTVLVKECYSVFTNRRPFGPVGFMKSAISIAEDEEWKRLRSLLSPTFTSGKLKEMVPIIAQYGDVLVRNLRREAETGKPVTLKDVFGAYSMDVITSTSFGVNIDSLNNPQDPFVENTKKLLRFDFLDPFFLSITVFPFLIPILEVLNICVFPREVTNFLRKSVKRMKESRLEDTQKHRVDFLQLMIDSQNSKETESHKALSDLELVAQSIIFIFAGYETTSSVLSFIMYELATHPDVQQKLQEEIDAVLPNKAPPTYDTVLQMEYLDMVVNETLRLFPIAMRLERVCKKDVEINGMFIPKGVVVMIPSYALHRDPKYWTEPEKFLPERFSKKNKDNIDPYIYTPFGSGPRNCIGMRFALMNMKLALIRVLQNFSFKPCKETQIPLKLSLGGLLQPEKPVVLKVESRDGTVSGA
Cytochrome P450 2C19 (Homo sapiens), sequence (P33261 whole entry, looked up): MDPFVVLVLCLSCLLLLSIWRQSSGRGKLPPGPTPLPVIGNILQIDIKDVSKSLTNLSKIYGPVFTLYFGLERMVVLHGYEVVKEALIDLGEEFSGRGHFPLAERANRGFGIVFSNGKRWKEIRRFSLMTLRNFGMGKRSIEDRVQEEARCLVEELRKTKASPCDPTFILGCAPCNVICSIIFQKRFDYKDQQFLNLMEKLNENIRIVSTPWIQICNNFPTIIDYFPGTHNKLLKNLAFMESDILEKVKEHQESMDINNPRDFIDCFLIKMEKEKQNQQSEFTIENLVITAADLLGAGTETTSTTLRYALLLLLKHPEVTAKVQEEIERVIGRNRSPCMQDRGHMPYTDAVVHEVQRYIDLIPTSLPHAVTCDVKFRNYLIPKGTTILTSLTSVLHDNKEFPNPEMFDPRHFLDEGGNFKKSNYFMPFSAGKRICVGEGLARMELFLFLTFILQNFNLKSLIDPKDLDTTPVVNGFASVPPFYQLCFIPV

CCCCOC(=O)c1ccccc1C(=O)OCCCC
inactive: [1] | [2] | CYP2C8 (gene 1558) | CYP2C9 (gene 1559) | CYP2E1 (gene 1571) | CYP4A11 (gene 1579) | [3] | [4] | [5] | [6] | [7] | [8] | CYP3A5 (gene 1577) | [9] | [10] | [11] | [12] | [13] | [14] | [15]

CCCCC(CC)COC(=O)c1ccccc1C(=O)OCC(CC)CCCC (stereo not given)
active: [1] 19 µM
inactive: [2] | CYP2C8 (gene 1558) | CYP2C9 (gene 1559) | CYP2E1 (gene 1571) | CYP4A11 (gene 1579) | [4] | [5] | [6] | [7] | [8] | CYP3A5 (gene 1577) | [9] | [10] | [11] | [12] | [13] | [14] | [15]

CCON=C(CC)C1=C(O)CC(c2c(C)cc(C)cc2C)CC1=O (stereo not given)
active: [1] 29.5 µM | [2] 23.5 µM | CYP2C8 (gene 1558) 50 µM | CYP2E1 (gene 1571) 43.6 µM | CYP4A11 (gene 1579) 25 µM | [10] 18.9 µM
inactive: CYP2C9 (gene 1559) | [4] | [5] | [6] | [7] | CYP3A5 (gene 1577) | [9] | [11] | [12] | [13] | [14] | [15]

CC(C)(C)c1ccc(CSc2cnn(C(C)(C)C)c(=O)c2Cl)cc1
inactive: [5] | [13]
active: [1] 1.54 µM | [2] 28 µM | CYP2C8 (gene 1558) 22.5 µM | CYP2C9 (gene 1559) 13.4 µM | CYP2E1 (gene 1571) 1.48 µM | CYP4A11 (gene 1579) 1.75 µM | [3] 1.56 µM | [4] 2.06 µM | [6] 1.12 µM | [8] 1.05 µM | CYP3A5 (gene 1577) 2.11 µM | [9] 2.8 µM | [10] 1.74 µM | [11] 26.1 µM | [12] 8.51 µM | [14] 2.07 µM | [15] 4.86 µM

Cc1cc(Cl)ccc1OCC(=O)O
inactive: CYP2C9 (gene 1559) | [3] | [4] | [5] | [6] | [7] | CYP3A5 (gene 1577) | [9] | [10] | [12] | [13] | [14] | [15]
active: [1] 25.5 µM | [2] 24.3 µM | CYP2C8 (gene 1558) 19.9 µM | CYP2E1 (gene 1571) 30.9 µM | CYP4A11 (gene 1579) 12 µM | [8] 18.8 µM | [11] 24.9 µM

CS/C(C)=N/OC(=O)N(C)SN(C)C(=O)O/N=C(\C)SC
inactive: [1] | [2] | CYP2C8 (gene 1558) | CYP2C9 (gene 1559) | CYP4A11 (gene 1579) | [3] | [4] | [5] | [6] | [7] | [8] | CYP3A5 (gene 1577) | [9] | [10] | [12] | [13] | [14] | [15]
active: CYP2E1 (gene 1571) 9.92 µM | [11] 9.92 µM

O=C(O)COc1nc(Cl)c(Cl)cc1Cl
inactive: CYP2C8 (gene 1558) | CYP2C9 (gene 1559) | CYP2E1 (gene 1571) | CYP4A11 (gene 1579) | [3] | [4] | [5] | [6] | [7] | CYP3A5 (gene 1577) | [9] | [10] | [11] | [12] | [13] | [14] | [15]
active: [1] 51 µM | [2] 51 µM
